A selection: hits, their analogues and other compounds. The true share with any hit is near 7.1%.
LASV entry inh: Lassa virus entry inhibition | AID 720533 | Lassa virus pseudotyped entry inhibition, cell-based qHTS | Potency, µM (highest dose often 49.2 µM), for inactives: top-dose activity change, negative = inhibition, most hits filed as inhibitors | hit rate 4.1% among 18,000
MARV entry inh: inhibitors of Marburg virus binding or entry into cells; Potency, µM (series often up to 49.2 µM), for inactives: at the highest dose activity change, negative = inhibition, hits mostly inhibitors; Marburg virus pseudotype entry/binding inhibition, cell-based; AID 720532; hit rate 6.5% among 18,000
* = called active by the depositor; ? = inconclusive; nt = no result given; ! = not active in a repeat; [ ] = dose if it differs, or a comment. Calls follow the shape of the full dose curve; tested in HEK293 cells. % is scaled to controls: 0 for no effect and ±100 for the full control effect; potency is read from the fitted curve at half-maximal effect.

SMILES	LASV entry inh	MARV entry inh
C=CCN=C1NC(c2cccc(F)c2)C(C(=O)OC)=C(C)N1Cc1ccccc1 (centres undefined)	-15.4%[8.59 µM]	?
C=C(C)[C@]12C[C@@H](C)[C@@]34O[C@](Cc5ccccc5)(O[C@@H]1[C@@H]3C=C(COC(=O)Cc1ccc(O)c(OC)c1)C[C@]1(O)C(=O)C(C)=C[C@@H]41)O2	?	15.8µM*
COC1=C[C@@H](C(=O)N[C@H]2CCCC[C@H]2NC(C)=O)[C@]2(C)Cc3ccccc3[C@H]2CC1=O	5.7%[8.59 µM]	?
COC(=O)CC=C1c2ccc(OC)cc2[C@@H](OC)[C@@H]1C	nt	3.5%[8.59 µM]
CCN1CCCC1CNC(=O)c1cnn(-c2nccc(-c3ccccc3OC)n2)c1-c1ccco1 (centres undefined)	-3.9%	?
COc1ccc(O[C@H]2C=C[C@@H](c3ccccc3)O[C@H]2COC(=O)CCC(C)=NO[C@@H](C)c2cc(-c3c(C)cc(C)cc3C)no2)cc1	-15.8%[8.59 µM]	3.1%[8.59 µM]
OCCOCCN1CCN(C(c2ccccc2)c2ccc(Cl)cc2)CC1 (centres undefined)	-16.9%	?
CCOC(=O)NN=C1C[C@@H](O)[C@@H](O)[C@@H]2[C@H]3C(=O)N([C@@H](C)c4ccccc4)C(=O)[C@@H]3CC[C@@H]12	-23.7%[8.59 µM]	-22.4%[8.59 µM]
NC(=NCCCCCCN=C(N)/N=C(\N)Nc1ccc(Cl)cc1)/N=C(\N)Nc1ccc(Cl)cc1	10µM*!	?
COc1cc(-c2c(OC)cccc2OC)cc2c1OCCN(C(=O)CCn1nc(C)cc1C)C2	-13.5%	-3.7%
CC(NN)c1ccccc1 (centres undefined)	-2.5%	14.8%
O[C@H](CCCN1CCN(c2ncc(F)cn2)CC1)c1ccc(F)cc1	0.4%	-25.7%
CC1=C[C@]2(O[C@H](COc3ccccc3)C1)C(=O)N(C)c1ccccc12	94.6%[8.59 µM]	144.1%[8.59 µM]
CC(=O)OC[C@H]1O[C@H](c2ccc(C(C)=O)cc2)C=C[C@H]1OC(C)=O	-11.5%[8.59 µM]	1.7%[8.59 µM]
O=C(c1cccs1)N1C[C@H](n2cc(C3CC3)nn2)[C@H](O)C[C@@H]1c1ccc(Cl)cc1	12.2%	-17.4%
Cc1ccc(F)cc1S(=O)(=O)NCc1nc(N2CCCC2)c2cccc(C)c2n1	-9.8%	12.6µM*
COc1cc(-c2cc(C)c3cccc(OC)c3n2)cc2c1OCCN(C(=O)CCn1ccc(C)n1)C2	35.5µM*	-0.6%
OCCNCCCOc1cccc(Cl)c1Cl	?	6.31µM*
CCC1OC(=O)C(C)[C@@H](O[C@H]2C[C@@](C)(OC)C(O)C(C)O2)C(C)[C@@H](O[C@@H]2OC(C)CC(N(C)C)C2O)[C@@](C)(O)CC(C)C2NC(COCCOC)O[C@H](C2C)[C@@]1(C)O (some centres undefined)	-6.7%	-16.2%
O=C(Nc1ccc(/C=C/c2ccc(NC(=O)c3cc(S(=O)(=O)O)c4cccnc4c3O)cc2S(=O)(=O)O)c(S(=O)(=O)O)c1)c1cc(S(=O)(=O)O)c2cccnc2c1O	2.8%	3.55µM*
CCCCCCCCCCCCCCCC[N+](C)(C)Cc1ccccc1	?	25.1µM*
CC(=O)Nc1cccc(C#Cc2cncnc2Nc2ccc(OCc3cccc(F)c3)c(Cl)c2)c1	nt	12.5µM*
CC(=O)O[C@H]1C2[C@@H](OC(=O)Cc3ccccc3)[C@@H](C)C[C@]2(OC(C)=O)C(=O)/C(C)=C/[C@@H]2[C@H](CC[C@@]13CO3)C2(C)C (some centres undefined)	-28.0%	?
C[C@@H](Cc1ccccc1)NCCC(c1ccccc1)c1ccccc1	?	7.94µM*
COc1ccc(/C=C/C(=O)CC(=O)/C=C/c2cccc(O)c2OC)cc1O	10µM*	8.91µM*
SMILES	LASV entry inh	MARV entry inh
N[C@H](Cc1ccc(O)cc1)C(=O)O	5.8%	8.7%
COc1ccc(-c2oc3ccccc3c(=O)c2O)cc1OC	4.4%	7.9%
COc1ccc(C(=O)c2c(C)n(CCN3CCOCC3)c3ccccc23)cc1	-27.0%	-14.2%
COC(=O)Nc1nc2ccc(C(=O)c3ccccc3)cc2[nH]1	-31.5%[17.8 µM]	?
COc1ccc(NC(=O)c2ccc(-c3ccc(-c4noc(C)n4)cc3C)cc2)cc1N1CCN(C)CC1	15.8µM*	6.31µM*
COc1ccc([C@]23Cc4ccccc4[C@H](O2)C2=C(CC4(CCCCC4)OC2=O)O3)cc1	43.5%[8.59 µM]	50.4%[8.59 µM]
CCN1C(=O)N(S(=O)(=O)C(F)(F)F)C(c2ccccc2)C(C(=O)OC)=C1C (centres undefined)	32.8%[8.59 µM]	-6.0%[8.59 µM]
COc1ccc([C@]23Cc4cc(C#N)ccc4[C@H](O2)c2c(c4ccc(OC)cc4oc2=O)O3)cc1	27.4%[8.59 µM]	?
CN(C)c1ccc(/C=C2\C(=O)Nc3ccccc32)cc1	14.1µM*	-25.0%
Cc1cnc(SCc2ccccn2)nc1C1CCCN(C(=O)c2ccc3c(c2)OCO3)C1 (centres undefined)	-15.3%	-1.0%
CC#C[C@]1(O)CC[C@H]2[C@@H]3CCC4=CC(=O)CCC4=C3[C@@H](c3ccc(N(C)C)cc3)C[C@@]21C	31.6µM*	?
FC(F)(F)c1ccc(-c2nc(-c3ccccc3)oc2NCc2ccccc2)cc1	?	-6.9%[8.59 µM]
O=S1(=O)CCSCCN1Cc1ccccc1Br	23.5%	19.0%
COc1ccc(CN2C[C@]3(CO)OC(CO)C[C@H]3[S+]2(=O)[O-])cc1 (some centres undefined)	13.4%	20.4%
CC(=O)Nc1ccc(C(=O)N2CCCC(c3nc(SCc4ccccn4)ncc3C)C2)cc1 (centres undefined)	-0.5%	-7.5%
Nc1nc2c(ncn2[C@@H]2O[C@H](COP(=O)(O)OP(=O)(O)O)[C@@H](O)[C@H]2O)c(=O)[nH]1	21.8%	14.7%
C=CCN1C(=O)[C@@]2(CC(C)=C[C@@H](COc3ccccc3)O2)c2ccccc21	6.8%[8.59 µM]	2.0%[8.59 µM]
O=S(=O)(O)c1ccc(Nc2ncnc3c2ncn3[C@@H]2O[C@H](CO)[C@@H](O)[C@H]2O)cc1	-12.6%	16.9%
CC(C)OC(=O)[C@H](C)NC(=O)N1CCc2nc(-c3ccccc3)c3c(c2C1)CO[C@@H](C)C3	-8.5%[8.59 µM]	-2.4%[8.59 µM]
O[C@@H]1CN(Cc2cccs2)[C@@H](c2ccccc2)C[C@@H]1n1cc(C2CC2)nn1	-6.5%	-23.9%
CN1C(=O)[C@]23CC4=CC=C[C@H](O)[C@H]4N2C(=O)[C@@]1(CO)SS3	2.51µM*	1.41µM*
CC(C)OC(=O)c1cc2c(OCC(O)CNC(C)(C)C)cccc2[nH]1 (centres undefined)	-11.5%	35.5µM*
CCCNC(=O)N1C2=NC(C(=O)OC)=C(C(=O)OC)[C@@H]3Nc4ccccc4[C@]23C[C@H]1C(=O)OC	31.4%[8.59 µM]	3.2%[8.59 µM]
NCCCCCCNS(=O)(=O)c1cccc2ccccc12	?	9.2%
Cc1ccc(C(=O)NC2CC2)cc1-c1ccc2[nH]ncc2c1	nt	-9.1%
SMILES	LASV entry inh	MARV entry inh
NC(=O)[C@@H]1C[C@]2(NC(=O)NC2=O)c2cc(F)ccc2O1	-14.2%	2.0%
CC(C)C[C@@H](C=O)NC(=O)[C@H](CC(C)C)NC(=O)[C@H](CC(C)C)NC(=O)OCc1ccccc1	3.55µM*	?
COc1cc(CC(=O)OCC2=C[C@H]3[C@@H]4C(C)(C)[C@]4(OC(C)=O)[C@H](OC(=O)Cc4ccccc4)[C@@H](C)[C@]3(O)[C@@H]3C=C(C)C(=O)[C@@]3(O)C2)ccc1O	12.6µM*	?
CC[C@@]1(O)C(=O)OCc2c1cc1n(c2=O)Cc2cc3cc(O)ccc3nc2-1	0.112µM*	?
Oc1ccc2[nH]cc(CCCCN3CC=C(c4ccccc4)CC3)c2c1	-16.4%	20µM*
COC(=O)Nc1nc2ccc(C(=O)c3cccs3)cc2[nH]1	?	1.12µM*!
COC(=O)C1=C(C(=O)OC)[C@@H]2N(C)c3ccccc3[C@@]23CCC(=O)N(CC(C)C)C3=N1	0.9%[8.59 µM]	8.1%[8.59 µM]
CCCCCCCCCCCCCC[n+]1ccc(C)cc1	22.4µM*	?
Cc1ccc(CN2CC(N3CCN(Cc4cccc(C)c4)CC3)CS2(=O)=O)cc1 (centres undefined)	9.8%	19.8%
COC(=O)CC=C[C@@H](C)[C@H](OC)c1ccccc1Br	?	0.596µM*!
COc1ccc(C(=O)N(Cc2cc3cccc(C)c3nc2N(C)C)CC2CCCO2)cc1 (centres undefined)	-11.0%	-15.2%
C=CCN=C1NC(c2cccc(C(F)(F)F)c2)C(C(=O)OC)=C(C)N1CC (centres undefined)	-27.1%[8.59 µM]	12.5%[8.59 µM]
O=P(O)(O)O	35.5µM*	6.31µM*
CC1(C)CN(Cc2ccccc2)C(=O)[C@@H]1CC(=O)Nc1ccc(Br)cc1	-10.0%	-28.5%
O=C1[C@@H]2[C@H]3[C@H](O)[C@H](O)CC(=NOC[C@@H](O)COCc4ccco4)[C@@H]3CC[C@H]2C(=O)N1C[C@@H]1CCCO1	7.2%[8.59 µM]	?

Bioassay records as filed in PubChem BioAssay.
